# Measured values: the supplement of paper PMC8728848
# The entries come from a sample that favours the strongest signals as a whole.
# B1: PX9961Q-bfa-504-27-504 (Bacteroides fragilis) (protein)
# chain: NDWLDRKPADGIPSEDAITNYNDALTARTGMYDGIQGNSNATSYYGARMFYYGDVRADDMQARTQGMRSSSCYEMLYTVDDAPNMWNIPYNVIRRANRLIEAINEKKVTDATEAQIGKIYSEALVVRALVHFDLVRIYGMPYTADNGASLGVPVIVKPLERNDLPSRNTVAEVYTQVITDLTDAINSGYLAKDQTPGYINEWAAKALLTRVYLTKGDNENALKVAEDIITNSPYKLWTNEEYVNAWYKSNGAHTNEMIFEVVNASNDDWTDRNGIAYLLNENGYADAIVTKSFMNMLSQDPKDVRIGMVLPAQYDKDLQEEYGDAKIFINKFPADKDDVGEMRLNNLPLLRLSEVYLSAAEAAAKLGGHQDKAAKYLNEIVQRANPEAKAISEADATVERIILERRKEMIGEGQRYFDALRNNETIVRYKDEGDKGYHYSLIKESQSFDRTYFRAILPIPVDETNVNPNLRAQQNPGY
# Key:
# Assay in all cases: glycan array binding signal (z-score within array); higher = stronger binding
# Conditions in all cases: glycan notation: IUPAC condensed, linker removed
# [1] = biological target: Fuc(a1-2)Gal(b1-3)GlcNAc(b1-2)Man(a1-3)[Fuc(a1-2)Gal(b1-3)GlcNAc(b1-2)Man(a1-6)]Man(b1-4)GlcNAc(b1-4)GlcNAc
# Outline: (§1)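 Glycan array data were curated from 3228 arrays in the Consortium for Functional Glycomics database and kept only where the protein sequence was available. Glycan names were converted to IUPAC-condensed notation, and columns mapping to the same glycan were averaged. The binding signal is a within-array Z-score, averaged across arrays of the same protein sequence at different concentrations or buffers and across linkers. Negative Z-scores can be read as non-binding.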
# [2] = biological target: Fuc(a1-2)Gal(b1-3)GlcNAc(b1-3)Gal(b1-4)Glc
# Outline: as §1
# [3] = biological target: Fuc(a1-2)Gal(b1-3)GlcNAc(b1-3)[Gal(b1-4)GlcNAc(b1-6)]Gal(b1-4)Glc
# Outline: as §1
# Fuc(a1-2)Gal(b1-4)Glc = biological target: Fuc(a1-2)Gal(b1-4)Glc
# Outline: as §1
# [4] = biological target: Fuc(a1-2)Gal(b1-4)GlcNAc(b1-6)GalNAc
# Outline: as §1
# [5] = biological target: Fuc(a1-2)[Gal(a1-3)]Gal(b1-3)GalNAc
# Outline: as §1
# [6] = biological target: Fuc(a1-2)[Gal(a1-3)]Gal(b1-4)Glc
# Outline: as §1
# [7] = biological target: Fuc(a1-2)[Gal(a1-4)]Gal(b1-4)GlcNAc
# Outline: as §1
# [8] = biological target: Fuc(a1-2)[GalNAc(a1-3)]Gal(b1-4)GlcNAc
# Outline: as §1
# [9] = biological target: Fuc(a1-3)[Gal(b1-4)]GlcNAc(b1-2)Man(a1-3)[Fuc(a1-3)[Gal(b1-4)]GlcNAc(b1-2)Man(a1-6)]Man(b1-4)GlcNAc(b1-4)GlcNAc
# Outline: as §1
# [10] = biological target: Fuc(a1-3)[Gal(b1-4)]GlcNAc(b1-6)GalNAc
# Outline: as §1
# [11] = biological target: Gal(a1-3)Gal(b1-3)GlcNAc(b1-2)Man(a1-3)[Gal(a1-3)Gal(b1-3)GlcNAc(b1-2)Man(a1-6)]Man(b1-4)GlcNAc(b1-4)GlcNAc
# Outline: as §1
# [12] = biological target: Gal(a1-3)Gal(b1-3)[Fuc(a1-4)]GlcNAc(b1-2)Man(a1-3)[Gal(a1-3)Gal(b1-3)[Fuc(a1-4)]GlcNAc(b1-2)Man(a1-6)]Man(b1-4)GlcNAc(b1-4)GlcNAc
# Outline: as §1
# [13] = biological target: Gal(a1-4)Gal(b1-3)GlcNAc(b1-2)Man(a1-3)[Gal(a1-4)Gal(b1-3)GlcNAc(b1-2)Man(a1-6)]Man(b1-4)GlcNAc(b1-4)GlcNAc
# Outline: as §1
# Gal(a1-4)Gal(b1-4)Glc = biological target: Gal(a1-4)Gal(b1-4)Glc
# Outline: as §1
# [14] = biological target: Gal(b1-3)GlcNAc(b1-2)Man(a1-3)[Gal(b1-3)GlcNAc(b1-2)Man(a1-6)]Man(b1-4)GlcNAc(b1-4)GlcNAc
# Outline: as §1
# [15] = biological target: Gal(b1-3)GlcNAc(b1-3)Gal(b1-4)[Fuc(a1-3)]GlcNAc(b1-6)[Gal(b1-3)GlcNAc(b1-3)]Gal(b1-4)Glc
# Outline: as §1
# Gal(b1-3)GlcNAc6S = biological target: Gal(b1-3)GlcNAc6S
# Outline: as §1
# [16] = biological target: Gal(b1-4)GlcNAc(b1-2)Man(a1-3)[Man(a1-6)]Man(b1-4)GlcNAc(b1-4)GlcNAc
# Outline: as §1
# [17] = biological target: Gal(b1-4)GlcNAc(b1-3)Gal(b1-4)GlcNAc(b1-3)Gal(b1-4)GlcNAc(b1-2)Man(a1-3)[Gal(b1-4)GlcNAc(b1-3)Gal(b1-4)GlcNAc(b1-3)Gal(b1-4)GlcNAc(b1-2)Man(a1-6)]Man(b1-4)GlcNAc(b1-4)GlcNAc
# Outline: as §1
# [18] = biological target: Gal(b1-4)GlcNAc(b1-3)Gal(b1-4)GlcNAc(b1-3)Gal(b1-4)GlcNAc(b1-3)Gal(b1-4)GlcNAc(b1-2)Man(a1-3)[Gal(b1-4)GlcNAc(b1-3)Gal(b1-4)GlcNAc(b1-3)Gal(b1-4)GlcNAc(b1-3)Gal(b1-4)GlcNAc(b1-2)Man(a1-6)]Man(b1-4)GlcNAc(b1-4)GlcNAc
# Outline: as §1
# [19] = biological target: Gal(b1-4)GlcNAc(b1-3)Gal(b1-4)GlcNAc(b1-3)Gal(b1-4)GlcNAc(b1-3)Gal(b1-4)GlcNAc(b1-3)Gal(b1-4)GlcNAc(b1-2)Man(a1-3)[Gal(b1-4)GlcNAc(b1-3)Gal(b1-4)GlcNAc(b1-3)Gal(b1-4)GlcNAc(b1-3)Gal(b1-4)GlcNAc(b1-3)Gal(b1-4)GlcNAc(b1-2)Man(a1-6)]Man(b1-4)GlcNAc(b1-4)GlcNAc
# Outline: as §1
# [20] = biological target: Gal(b1-4)GlcNAc(b1-3)Gal(b1-4)[Fuc(a1-3)]GlcNAc(b1-3)Gal(b1-4)[Fuc(a1-3)]GlcNAc
# Outline: as §1
# [21] = biological target: Gal(b1-4)GlcNAc(b1-6)GalNAc
# Outline: as §1
# Gal3S(b1-3)GlcNAc = biological target: Gal3S(b1-3)GlcNAc
# Outline: as §1
# Gal6S(b1-4)Glc6S = biological target: Gal6S(b1-4)Glc6S
# Outline: as §1
# Gal6S(b1-4)GlcNAc = biological target: Gal6S(b1-4)GlcNAc
# Outline: as §1
# GalNAc(b1-4)Gal(b1-4)Glc = biological target: GalNAc(b1-4)Gal(b1-4)Glc
# Outline: as §1
# [22] = biological target: Glc(a1-6)Glc(a1-6)Glc(a1-6)Glc
# Outline: as §1
# Glc(b1-4)Glc = biological target: Glc(b1-4)Glc
# Outline: as §1
# [23] = biological target: GlcA3S(b1-3)Gal(b1-4)GlcNAc(b1-3)Gal(b1-4)Glc
# Outline: as §1
# [24] = biological target: GlcNAc(b1-3)Gal(b1-4)GlcNAc
# Outline: as §1
# [25] = biological target: GlcNAc(b1-3)Gal(b1-4)GlcNAc(b1-3)Gal(b1-4)GlcNAc(b1-3)Gal(b1-4)GlcNAc(b1-2)Man(a1-3)[GlcNAc(b1-3)Gal(b1-4)GlcNAc(b1-3)Gal(b1-4)GlcNAc(b1-3)Gal(b1-4)GlcNAc(b1-2)Man(a1-6)]Man(b1-4)GlcNAc(b1-4)[Fuc(a1-6)]GlcNAc
# Outline: as §1
# GlcNAc(b1-3)Man = biological target: GlcNAc(b1-3)Man
# Outline: as §1
# [26] = biological target: GlcNAc(b1-4)Gal(b1-4)GlcNAc
# Outline: as §1
# [27] = biological target: GlcNAc(b1-4)GlcNAc(b1-4)GlcNAc(b1-4)GlcNAc(b1-4)GlcNAc(b1-4)GlcNAc
# Outline: as §1
# GlcNAc(b1-6)GalNAc = biological target: GlcNAc(b1-6)GalNAc
# Outline: as §1
# [28] = biological target: Man(a1-2)Man(a1-2)Man(a1-6)[Man(a1-3)]Man
# Outline: as §1
# [29] = biological target: Man(a1-3)[Man(a1-6)]Man(a1-6)[Man(a1-3)]Man
# Outline: as §1
# Man(a1-6)Man = biological target: Man(a1-6)Man
# Outline: as §1
# [30] = biological target: Neu5Ac(a2-3)Gal(b1-4)GlcNAc(b1-2)[Neu5Ac(a2-3)Gal(b1-4)GlcNAc(b1-6)]Man(a1-6)[Neu5Ac(a2-3)Gal(b1-4)GlcNAc(b1-2)Man(a1-3)][GlcNAc(b1-4)]Man(b1-4)GlcNAc(b1-4)GlcNAc
# Outline: as §1
# [31] = biological target: Neu5Ac(a2-6)Gal(b1-3)GlcNAc(b1-3)[Gal(b1-4)GlcNAc(b1-6)]Gal(b1-4)Glc
# Outline: as §1
# [32] = biological target: Neu5Ac(a2-6)Gal(b1-4)GlcNAc
# Outline: as §1
# [33] = biological target: Neu5Ac(a2-6)Gal(b1-4)GlcNAc(b1-2)Man(a1-6)[GlcNAc(b1-2)Man(a1-3)]Man(b1-4)GlcNAc(b1-4)GlcNAc
# Outline: as §1
# [34] = biological target: Neu5Ac(a2-6)Gal(b1-4)GlcNAc(b1-2)[Neu5Ac(a2-6)Gal(b1-4)GlcNAc(b1-4)]Man(a1-3)[GlcNAc(b1-4)][Neu5Ac(a2-6)Gal(b1-4)GlcNAc(b1-2)[Neu5Ac(a2-6)Gal(b1-4)GlcNAc(b1-6)]Man(a1-6)]Man(b1-4)GlcNAc(b1-4)GlcNAc
# Outline: as §1
# [35] = biological target: Neu5Ac(a2-6)Gal(b1-4)GlcNAc(b1-3)Gal(b1-4)GlcNAc(b1-3)GalNAc
# Outline: as §1
# [36] = biological target: Neu5Ac(a2-6)Gal(b1-4)GlcNAc(b1-3)GalNAc
# Outline: as §1
# Neu5Gc(a2-6)GalNAc = biological target: Neu5Gc(a2-6)GalNAc
# Outline: as §1
binder,measurement,setting,value
B1,glycan array binding signal (z-score),[1],2.69
same,glycan array binding signal (z-score),[2],0.015
same,glycan array binding signal (z-score),[3],-0.322
same,glycan array binding signal (z-score),Fuc(a1-2)Gal(b1-4)Glc,-0.701
same,glycan array binding signal (z-score),[4],0.145
same,glycan array binding signal (z-score),[5],0.904
same,glycan array binding signal (z-score),[6],0.106
same,glycan array binding signal (z-score),[7],1.12
same,glycan array binding signal (z-score),[8],-0.704
same,glycan array binding signal (z-score),[9],0.155
same,glycan array binding signal (z-score),[10],4.03
same,glycan array binding signal (z-score),[11],0.772
same,glycan array binding signal (z-score),[12],8.13
same,glycan array binding signal (z-score),[13],2.6
same,glycan array binding signal (z-score),Gal(a1-4)Gal(b1-4)Glc,0.623
same,glycan array binding signal (z-score),[14],3.77
same,glycan array binding signal (z-score),[15],12.8
same,glycan array binding signal (z-score),Gal(b1-3)GlcNAc6S,-0.822
same,glycan array binding signal (z-score),[16],-0.622
same,glycan array binding signal (z-score),[17],2.45
same,glycan array binding signal (z-score),[18],2.49
same,glycan array binding signal (z-score),[19],0.85
same,glycan array binding signal (z-score),[20],-0.284
same,glycan array binding signal (z-score),[21],0.056
same,glycan array binding signal (z-score),Gal3S(b1-3)GlcNAc,-0.053
same,glycan array binding signal (z-score),Gal6S(b1-4)Glc6S,-0.063
same,glycan array binding signal (z-score),Gal6S(b1-4)GlcNAc,-0.679
same,glycan array binding signal (z-score),GalNAc(b1-4)Gal(b1-4)Glc,0.821
same,glycan array binding signal (z-score),[22],-0.611
same,glycan array binding signal (z-score),Glc(b1-4)Glc,-0.009
same,glycan array binding signal (z-score),[23],-1.22
same,glycan array binding signal (z-score),[24],-0.27
same,glycan array binding signal (z-score),[25],2.65
same,glycan array binding signal (z-score),GlcNAc(b1-3)Man,0.083
same,glycan array binding signal (z-score),[26],-0.752
same,glycan array binding signal (z-score),[27],-0.594
same,glycan array binding signal (z-score),GlcNAc(b1-6)GalNAc,0.361
same,glycan array binding signal (z-score),[28],0.712
same,glycan array binding signal (z-score),[29],0.661
same,glycan array binding signal (z-score),Man(a1-6)Man,-0.352
same,glycan array binding signal (z-score),[30],0.676
same,glycan array binding signal (z-score),[31],6.14
same,glycan array binding signal (z-score),[32],-0.355
same,glycan array binding signal (z-score),[33],-0.638
same,glycan array binding signal (z-score),[34],2.53
same,glycan array binding signal (z-score),[35],-0.164
same,glycan array binding signal (z-score),[36],-0.107
same,glycan array binding signal (z-score),Neu5Gc(a2-6)GalNAc,0.187
